Assay outcomes from PubChem.
FMDV inh = blocks foot and mouth disease virus; FMDV antiviral cell-based qHTS; Potency, µM (top dose mostly 57.9 µM), without a hit: at the top dose activity change, negative = inhibition, usual class: inhibitors; AID 1159524; 410,000 tested, 1.2% active; calls by dose curve; tested in HEK293T cells; also: read-out not given here; potency is read from the fitted curve at half-maximal effect; nearly all actives have a fitted effect of over 45% in size
VACV mCherry inh = vaccinia inhibition (mCherry reporter) | Vaccinia virus mCherry reporter infection, fluorescence | Potency, µM (highest dose often 36.5 µM), for inactives: top-dose activity change, negative = inhibition, hits mostly inhibitors | AID 720579 | 310,000 tested, 0.63% active; calls by dose curve; tested in A549 cells; also: potency is read from the fitted curve at half-maximal effect; nearly all actives have a fitted effect of over 35% in size
HCMV inh = inhibitors of human cytomegalovirus | AID 1259415 | 410,000 tested, 4.5% active | activity change, negative = inhibition, % at 57.5 µM | HFF cells, HCMV-luciferase reporter, 72 h; hits give low values; in the data active = activity change below about -60%; inconclusive = no clear call, values can overlap the other calls; inactive = above about -39%
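Two compound doses tested in HFFs infected with HCMV-luciferase, MOI 1 PFU/cell, 72 h at 37C. Lysate luminescence read with OneGlo; data normalized against buffer-only and 10uM Salinomycin inhibitor controls.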
HCV inh = inhibitors of hepatitis C virus infection. Huh7.5.1 HCVcc-Cre infection, luciferase reporter, 44 h. Potency, µM (doses to about 41.8 µM), for inactives: at the highest dose activity change, negative = inhibition, usual class: inhibitors. 340,000 tested, 3.4% active. AID 651820; active = well fitted inhibition curve with a large enough effect; inconclusive = small, poorly fitted or top-dose-only effect, or another doubt; inactive = no such curve, though single readings can be large or run the other way; also: potency is read from the fitted curve at half-maximal effect
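Cells (1,000/well) were plated 4 h before compound, then infected with HCVcc-Cre virus (~0.5 moi). After 44 h further culture, infection was read as luciferase luminescence following a 15 min substrate incubation at room temperature.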
VACV Venus inh = inhibitors of vaccinia virus (Venus reporter); Vaccinia virus Venus reporter expression, fluorescence; Potency, µM (highest dose often 36.5 µM), for the others: at the top dose activity change, negative = inhibition, most hits filed as inhibitors; 330,000 tested, 0.46% active; AID 720580; calls by dose curve; tested in A549 cells; also: potency is read from the fitted curve at half-maximal effect; nearly all actives have a fitted effect of over 30% in size
* hit, by the source's call; i = inactive; u = inconclusive; x = no result given; [ ] = another dose, or the depositor's remark. A selection: hits, their analogues and other compounds. The true share with any hit is near 7.3%. % is scaled to controls: 0 for no effect and ±100 for the full control effect.

SMILES	FMDV inh	VACV mCherry inh	HCMV inh	HCV inh	VACV Venus inh
N#Cc1cccc(-c2cncnc2NCc2cccs2)c1	-13%	x	x	x	x
O=C(CN1C(=O)CC(c2ccco2)Sc2ccccc21)Nc1ccc2c(c1)OCCO2 (centres undefined)	x	i	-36	11µM*	-8%
COc1ccccc1[C@@]1(C)ON(c2ccccc2C(F)(F)F)C1=O	u	u	-4	3.2µM*	u
CC(C)(C)OC(=O)N1CCC[C@@H]1C(=O)NCc1ccccc1Cl	-14%	-8%	15	x	-9%
Cc1ccc(C(=O)Nc2ccnc(-c3cccnc3)n2)cc1	52%	x	-11	u	x
CC(=O)NCCNc1nc(NCC2CC2)nc2cc(-c3ccccc3)sc12	-11%	-21%	-5	x	-21%
CCc1ccc(NC(=O)C2CCN(S(=O)(=O)c3ccc4c(c3)CC(C)N4C(C)=O)CC2)cc1 (centres undefined)	16µM*	-11%	-93*	2.8µM*	u
COc1cc(C(=O)NCC2CCCO2)ccc1OCc1ccccc1Cl (centres undefined)	-18%	-1%	92	x	-16%
CC(=O)N1CCCc2cc(S(=O)(=O)N3CCN(c4ccccc4F)CC3)ccc21	u	-5%	-27	x	-12%
COC(=O)CCCn1cc(CN2CC(N3CCCCC3)CS2(=O)=O)nn1 (centres undefined)	-18%	34%	32	x	6%
Nc1nc(N2CCN(C(=O)c3ccco3)CC2)nc2ccc(Br)cc12	-15%	x	x	11µM*	x
CC(=O)Nc1ccc(S(=O)(=O)Nc2cc(-c3cn4ccccc4n3)ccc2C)cc1	6%	7%	19	x	-4%
COc1ccc(CCNS(=O)(=O)c2ccc(N3CCCC3=O)cc2)cc1	-15%	-12%	-8	u	-12%
CCOC(=O)c1c(CN2CCN(CCO)CC2)n(-c2ccccc2)c2cc(Br)c(O)cc12	-12%	-29%	-18	u	u
O=S(=O)(c1ccc2c(c1)OCCO2)N1CCN(c2ncnc3sccc23)CC1	u	u	-91*	1µM*	-22%
Cc1cc(C)c(S(=O)(=O)ON2C(=O)c3ccccc3C2=O)cc1C	25µM*	-12%	-81*	-1%	-1%
OC(CNCCC1C=Nc2ccccc21)Cn1c2ccc(Cl)cc2c2cc(Cl)ccc21 (centres undefined)	0%	20µM*	-39	u	u
Cc1cccc(NC(=O)CSc2nc3ccccc3nc2N2CCCC2)c1C	-29%	i	-32	6%	-18%
COc1ccc(C(=O)C[n+]2ccc(N(C)C)cc2)cc1	-26%	i	-68*	u	-16%
COc1ccc(/C=N/NC(=O)c2ccc(Br)cc2)c(OC)c1	26%	-22%	u	-8%	-12%
COc1ccc(NC(=O)c2cc(-c3ccccc3O)no2)cc1	0%	-2%	18	x	-8%
O=C(NCc1ccc2[nH]c3c(c2c1)CCCC3)c1ccc(S(=O)(=O)N2CCOCC2)cc1	-5%	-25%	-4	u	u
Cc1cc(=O)n2[nH]c(-c3ccc(C(C)(C)C)cc3)cc2n1	-23%	x	-63*	10µM*	x
C=C1C(=O)OC2C=C(CO)CCC=C(CO)CC(OC(=O)C(C)C)C12 (centres undefined)	40µM*	-3%	7	u	-4%
CCCCCS(=O)(=O)c1oc(-c2cccs2)nc1S(=O)(=O)c1ccc(C)cc1	28µM*	-27%	-88*	x	-28%
SMILES	FMDV inh	VACV mCherry inh	HCMV inh	HCV inh	VACV Venus inh
CCc1ccc(NC(=O)CN(c2ccc(C)cc2)S(=O)(=O)c2cccs2)cc1	5%	-3%	-20	x	3%
CCC(C(=O)OCC(=O)N(CC)c1c(N)n(Cc2ccccc2)c(=O)[nH]c1=O)c1ccccc1 (centres undefined)	-17%	x	-7	2%	x
Cc1noc(C)c1COc1ccc(C(=O)NCCc2ccc(F)cc2)cc1	-8%	x	-19	u	x
CC(NC(=O)c1cccnc1)c1nnc2n1CCN(Cc1ccc(-c3ccccc3)cc1)CC2 (centres undefined)	-10%	-11%	x	x	-1%
CCCn1c(CCC(=O)Nc2cc(C(=O)OC)cc(C(=O)OC)c2)nc2cccnc21	-22%	-15%	13	x	-5%
COc1ccccc1NC(=O)Nc1nc(CC(=O)N2CCN(c3ccc(F)cc3)CC2)cs1	u	u	-23	11µM*	-28%
COC(=O)C1=C(C)N(Cc2ccc(C)cc2)C(=O)/C1=C\c1cc(OC)c(OC)c(OC)c1	20µM*	-5%	67	u	0%
Cc1cccc(C)c1N=CN1c2ccccc2-n2cccc2C1c1ccc([N+](=O)[O-])cc1 (centres undefined)	x	x	-6	x	x
Cc1ccc(OCC(=O)NNC(=O)CCc2ccccc2)c(Br)c1	4%	-5%	10	5%	-10%
CC(C)n1c(=S)[nH]c2scc(-c3cccs3)c2c1=O	-16%	x	0	-8%	x
Cc1ccc(NC(=S)NCc2ccc(S(N)(=O)=O)cc2)cc1Cl	-10%	-5%	-81*	-29%	-6%
COCCN(C(=O)c1snc(C(N)=O)c1N)C(C(=O)NC1CCCCC1)c1ccc(OC)c(OC)c1 (centres undefined)	-1%	x	24	5%	x
CCC1(c2cccc(Cl)c2)NC(=O)N(Cc2cc(C(=O)OC)c(C)o2)C1=O (centres undefined)	28µM*	x	22	u	x
Cc1ccc(NC(=O)CCC(=O)N2Cc3ccccc3Oc3ncccc32)cc1Cl	-19%	-5%	8	x	-13%
COc1ccccc1Nc1nc(N)nc(CCl)n1	-4%	-6%[7.34 µM]	u	4.5µM*	-2%[7.34 µM]
COc1ccc(OC)c(-c2csc(NC(=O)COC(=O)C3(C)CC3(Cl)Cl)n2)c1 (centres undefined)	u	x	11	14µM*	x
O=C(CN1CCCC1c1cccs1)Nc1cc(S(=O)(=O)N2CCCCC2)ccc1Cl (centres undefined)	u	x	u	5µM*	x
COc1ccc(C(=O)/C=C2/C(=O)Nc3ccccc32)c(OC)c1	u	u	-100*	u	u
CCOc1ccc(-n2c(=O)c3sc4ccccc4c3n(Cc3ccc(F)cc3)c2=O)cc1	-22%	-17%	-2	x	-5%
COc1ccc(-c2cc(=O)oc3c(C)c(OC(C)C(C)=O)ccc23)cc1 (centres undefined)	-25%	x	20	u	x
COc1ccc(Cn2c(SCc3cc(C)ccc3C)nc3cc(OC)c(OC)cc3c2=N)cc1	u	x	-23	2.8µM*	x
COc1cc(C(=O)NCc2cccnc2)ccc1OCC(=O)Nc1cccc(C(F)(F)F)c1	11µM*	-24%	-73*	u	-26%
CCN1C(=O)c2cccc3c(S(=O)(=O)N(C(C)=O)c4ccc(OC(C)=O)cc4)ccc1c23	5%	x	210	u	x
CN(C)CCNC(=O)CCCN1C(=O)c2cccnc2Oc2ccc(Cl)cc21	-1%	-8%	0	x	2%
COc1ccccc1Cn1nc(C(=O)O)c2ccccc2c1=O	16%	-8%	24	-15%	-10%
CCOC(=O)c1cnc2ccc(OCC)cc2c1N1CCN(C)CC1	-16%	x	14	u	-16%
CCc1ccc(NC(=O)C2CCN(c3cc(C)nc4c(-c5ccc(Cl)cc5)c(C)nn34)CC2)cc1	-20%	0%	-23	x	-4%
O=C(Nc1ccccc1)Nc1ncc([N+](=O)[O-])s1	10µM*	10µM*	-98*	u	u
